Among the test systems are SK-MEL-2 melanoma; EKVX NSCLC; SN12C renal; UO-31 renal; TK-10 renal; ACHN renal; CAKI-1 renal; A498 renal; CCRF-CEM leukemia; MOLT-4 leukemia.
Holding throughout (test): NCI-60 one-dose screen, 48 h (100 = growth as untreated, 0 = no growth, -100 = all killed)
Common to all, as to details: 10 µM unless noted

Molecules are shown by their SMILES. Compounds without any hit were thinned out: in the full panel of roughly 83,000, 20% have a hit.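 Interpretation: 100, growth as untreated; towards 0, rising growth inhibition; 0, no net growth; 0 to -100, cell death. Compounds scoring below 10 were considered active.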 Values without a mark were called inactive. Activity calls are given as the source filed them.

Take `COCCOC(C)C(/C=N/NC(N)=S)=N/NC(N)=S` (stereo not given): the growth is 82.5% in the experiment with SK-MEL-2 melanoma; 55.7% with EKVX NSCLC; 76.5% in the experiment on SN12C renal; 79.1% in the experiment on UO-31 renal; 92.5% in the experiment on TK-10 renal; 66.7% in the experiment on ACHN renal. Also, the growth in the experiment on CAKI-1 renal is 82.6%; with A498 renal, 107%; with CCRF-CEM leukemia, 42.6%; in the experiment on MOLT-4 leukemia, 16.7%.
On to `COC(=O)[C@@]12CC=C(C)[C@]3(C[C@H](c4ccoc4)OC3=O)[C@H]1C=C[C@@H](O)[C@@]2(O)C(=O)OC`, for which the growth is 84.6% in the experiment with SK-MEL-2 melanoma; 94.7% with EKVX NSCLC; 104% in the experiment on SN12C renal; 82.7% with UO-31 renal; 80.3% in the experiment on TK-10 renal; 105% in the experiment with ACHN renal. Further, the growth is 85.1% in the experiment with CAKI-1 renal, 109% in the experiment on A498 renal, 111% with CCRF-CEM leukemia and 106% with MOLT-4 leukemia.
Take `CC(O)Cc1c[nH]c(=O)[nH]c1=O` (stereo not given): the growth in the experiment on SK-MEL-2 melanoma was 115%; in the experiment on EKVX NSCLC, 106%; with SN12C renal it was 110%; with UO-31 renal, 100%; with TK-10 renal, 123%; with ACHN renal, 97.9%. Besides, the growth was 99.6% in the experiment with CAKI-1 renal, 87.8% with A498 renal, 122% in the experiment on CCRF-CEM leukemia and 101% with MOLT-4 leukemia.
`C=C(C)[C@@H]1CC[C@]2(COC3CCCCO3)CC[C@]3(C)[C@H](CC[C@@H]4[C@@]5(C)C=C(C=O)C(=O)C(C)(C)[C@@H]5CC[C@]43C)[C@@H]12` (stereo not given in full): the growth with SK-MEL-2 melanoma was -40.9% (active); in the experiment on EKVX NSCLC, -60% (active); in the experiment on SN12C renal, -48.8% (active); in the experiment on UO-31 renal it was -86.8% (active); in the experiment with TK-10 renal, -82.5% (active); in the experiment with ACHN renal, -59.2% (active). In addition, the growth in the experiment on CAKI-1 renal is -40.8% (active); in the experiment with A498 renal, -95% (active); in the experiment on CCRF-CEM leukemia it was -34.9% (active); in the experiment with MOLT-4 leukemia, 3.64% (active).
`Cc1ccc(C(=O)c2ccc(CC(=O)N/N=C/c3cccc(O)c3O)n2C)cc1`: the growth in the experiment with SK-MEL-2 melanoma was 95.3%; in the experiment on EKVX NSCLC, 58.8%; with SN12C renal, 46.8%; in the experiment on UO-31 renal, 14.2%; with TK-10 renal, 38.8%; with ACHN renal it was 13.5%. The growth in the experiment on CAKI-1 renal is 37.3%; in the experiment on A498 renal, 93.3%; in the experiment with CCRF-CEM leukemia it was 13.1%; in the experiment on MOLT-4 leukemia, 11.2%.
Turning to `O=C1NC(=O)C(c2coc3cc(Br)ccc23)=C1c1c[nH]c2ccccc12`, the growth with SK-MEL-2 melanoma was 34.1%; with EKVX NSCLC, 54%; in the experiment on SN12C renal, 55%; in the experiment on UO-31 renal, 58%; with TK-10 renal, 80.8%; in the experiment on ACHN renal, 71.3%. Further, the growth in the experiment on CAKI-1 renal is 39.2%; in the experiment with A498 renal it was 5.34% (active); in the experiment on CCRF-CEM leukemia it was 29.1%; with MOLT-4 leukemia, 26%.
With `NCCCNc1nc2ccccc2c2c(=O)c3cc(Cl)ccc3sc12`, the growth was 41% in the experiment with SK-MEL-2 melanoma; 57.4% in the experiment with EKVX NSCLC; -66.5% (active) with SN12C renal; -71.7% (active) with UO-31 renal; 24.3% with TK-10 renal; -37.2% (active) in the experiment on ACHN renal. In addition, the growth with CAKI-1 renal was 22.1%; in the experiment on A498 renal, 70.2%; with CCRF-CEM leukemia, -28.5% (active); in the experiment with MOLT-4 leukemia it was -61.8% (active).
For `Cc1sc2nc(NCCN)[nH]c(=O)c2c1C`, the growth is 103% with SK-MEL-2 melanoma; 89.6% in the experiment with EKVX NSCLC; 90% in the experiment on SN12C renal; 91.4% in the experiment on UO-31 renal; 96.9% in the experiment with TK-10 renal; 91.2% with ACHN renal. For the same compound, the growth in the experiment with CAKI-1 renal was 100%; with A498 renal, 91.8%; in the experiment with CCRF-CEM leukemia, 117%; in the experiment on MOLT-4 leukemia, 106%.
With `O=C(NCCCCO)c1cncnc1Nc1ccc2c(ccn2Cc2cccc(F)c2)c1`, the growth with SK-MEL-2 melanoma is 106%; in the experiment with EKVX NSCLC it was 85.1%; with SN12C renal it was 87.7%; in the experiment on UO-31 renal, 67%; in the experiment on TK-10 renal, 98.7%; in the experiment with ACHN renal, 86.3%. Besides, the growth in the experiment on CAKI-1 renal is 79.8%; in the experiment on A498 renal it was 69.5%; in the experiment with CCRF-CEM leukemia, 103%; with MOLT-4 leukemia, 88.3%.
As to `CCNC(=O)N1CCc2c(Br)c3c(c(OC)c2C1Cc1ccc(OC)cc1)OCO3` (stereo not given), the growth in the experiment on SK-MEL-2 melanoma was 15.4%; with EKVX NSCLC, 54.4%; with SN12C renal, 49.9%; in the experiment with UO-31 renal, 40.2%; in the experiment on TK-10 renal it was 65.6%; with ACHN renal, 33.6%. Moreover, the growth was 18.6% in the experiment on CAKI-1 renal, -12.4% (active) with A498 renal, 31.5% with CCRF-CEM leukemia and 23.6% in the experiment on MOLT-4 leukemia.
Take `Cc1nn(-c2ccc([N+](=O)[O-])cc2)c2ncnc(N/N=C/c3ccccc3O)c12`: the growth in the experiment on SK-MEL-2 melanoma is 31.6%; with EKVX NSCLC, -0.848% (active); in the experiment with SN12C renal it was 6.16% (active); with UO-31 renal, -11.5% (active); in the experiment with TK-10 renal, 35.5%; with ACHN renal it was 12%. Besides, the growth in the experiment with CAKI-1 renal was 3.95% (active); in the experiment with A498 renal, 65.6%; with CCRF-CEM leukemia, -12.4% (active); in the experiment with MOLT-4 leukemia, 4% (active).
With `OC1CSSC1Cn1cnc2c(Nc3ccc(OCc4cccc(F)c4)c(Cl)c3)ncnc21` (stereo not given), the growth was -33.4% (active) with SK-MEL-2 melanoma; -71.9% (active) in the experiment on EKVX NSCLC; 30.5% with SN12C renal; 11.9% in the experiment on UO-31 renal; -5.98% (active) with TK-10 renal; 15.6% in the experiment on ACHN renal. The growth in the experiment with CAKI-1 renal was 19.6%; with A498 renal, 69.6%; in the experiment on CCRF-CEM leukemia, -8.33% (active); with MOLT-4 leukemia, -41.8% (active).
With `Nc1cccc(-c2ccc(COc3ccc(CC4SC(=O)NC4=O)cc3)cc2)c1` (stereo not given), the growth in the experiment with SK-MEL-2 melanoma is 52.3%; in the experiment with EKVX NSCLC, 62.2%; in the experiment on SN12C renal, 68.6%; with UO-31 renal it was 53.3%; in the experiment on TK-10 renal, 91.5%; with ACHN renal it was 62.6%. The growth was 47.3% with CAKI-1 renal, 110% in the experiment on A498 renal, 52.3% with CCRF-CEM leukemia and 43.2% in the experiment on MOLT-4 leukemia.

The record behind these values is PubChem BioAssay (NCI).
